Assay results as given in PubChem BioAssay AID1508600 (Functional Genomics Laboratory (NCATS/FGL), 2020).
Screen size: about 53,000 sequences; about 3,700 (7%) were called active. Shown is part of a subset that was picked to be rich in actives. Unmarked numbers belong to inactive results.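 The calls were made as follows: active = gene knockdowns whose robust z-score for IL-1 alpha signal is at least 2 or at most -2, so actives lie on both sides; inactive = the rest.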

Test: Components of the Cytosolic LPS Sensing Pathway: Gene Identification via Genome-wide siRNA Screen;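 also: robust z of the log signal after scaling to non-targeting control siRNA wells of the plate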
Settings: RAW264.7 macrophages, IL-1a HTRF, actives lie on both sides, screened at 100 nM (by protocol), cells primed 5 h with Pam3CSK4 first
Outline: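 RAW264.7; siRNA 100 nM final, RNAiMAX, 48h 37 degrees C; Pam3CSK4 5 h; LipidA + TransIT-TKO 24 h; IL-1a HTRF; CellTiter-Glo viability; robust z vs negative-control median.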

Sequence | z-score
GGAAGAAGAGGAGGAGAUGTT against Zbtb7b | 3.17 (active)
GCCUGGCUAGAAAUGUGGUTT against Fpr3 | 3.19 (active)
GCUGUAUGGCUAAGCAGUGTT against Olfr113 | -0.42
GGAGAAGCAGAUUCUUCAATT against Calhm6 | -0.0547
GGCAAAAAGGCAGUAGCCATT against Ncl | 0.644
GCUAUACGAAGACUUCAGCTT against Hdhd3 | 0.972
GGAUCUGGCGGUUACUAAGTT against Gm867 | 0.776
CGUUCUCUUGAAAUAAGCCTT against Pogk | -0.147
GGAAGCCAUUAUACAUGACTT against Uvrag | -0.261
CCUUCAGACUGUCAACAAUTT against Chrm2 | -0.386
GGUUGUCGUCAACAAGAGCTT against Krt72 | 1.96
GGAGGAAGCUCAUCUAUGATT against Rpl7 | 0.964
GGAGUGUUGGGAGCAGGAATT against Tnni1 | 2.71 (active)
GCCAUGUUAAAUUCUCUACTT against Poln | 0.575
GGGAGCCAAAGUGAGAUUUTT against Azin2 | 0.736
CGGCACCUAUGAGUCUUACTT against Cyp4x1 | 2.13 (active)
GGCUUUUGAUGAGGUAAAATT against Plekho2 | -1.12
GGACUGGUCAGAGAUGGAUTT against Pced1a | 5.33 (active)
GGUUAUAUAAGCAUCAAGGTT against Adamts18 | -0.621
GCCUGAUUCAGAGUAUAAATT against Col14a1 | -1.24
GGCUGUUAUACACUAUCUGTT against Tirap | -2.71 (active)
GGUGCAGUUUAAGAGAGAATT against Tmcc3 | -0.224

Sequence | z-score
GGACUAUAUGAGAUAAACUTT against Pask | 0.371
GCACUUUGUGCUAUAUAAGTT against Mapk14 | 0.616
GGCCUAAACACGGUUUUCATT against Ppm1n | 3.72 (active)
GGCAUCUUAUUUCUUGUUATT against Tbkbp1 | -0.56
GGAACCUACUGCUACAUCATT against Sftpc | 2.24 (active)
CCACUGUUACCAUUAUAAUTT against Pramel4 | -0.594
GGUGUCUUUGCUCAGCUCATT against Lrfn4 | -2.93 (active)
GGAUGUUAAAGCCAUAUACTT against Msh6 | -0.788
GGUGGUAAAUAAUUAAGGATT against Clec14a | 0.623
GGAGAAGCAUGGCUAUAACTT against Rcor2 | -0.393
GGAAAUCCAACUUCUUUCATT against Ebf2 | 2.7 (active)
GGCCUUGUAUCUCUUUACATT against Hdgf | 0.425
GGCCUCUUCACUUAUGUAUTT against Inha | -0.22
GGACAGCAGCAACAACAUCTT against Dnase1l3 | -2.04 (active)
GGUGUACCAGAAUGAGAAGTT against Akr1b3 | 0.611
GCCUUAAUACUCACCAGGGTT against Zscan2 | 0.702
CGUGGAAUGAAGAUUGUCCTT against Hsd17b12 | 0.284
GCUGAACCUAUGAGGGAGATT against Gpank1 | 0.809
GCGACAAAGCUCGUUAUGATT against Hmgb2 | -2.3 (active)
GGCUGGUGUAAUCGAAACATT against Ttc39c | 0.0501
GCUUGAUUUUUGACAGAGATT against Mdh1b | 1.48
GCCUUGACAGAGGUAUUGATT against Ovgp1 | -1.46

Sequence | z-score
GCCCUUGAAGAUUUGAGGUTT against Cops8 | 0.00555
GGACAGCUACCUCAUCCAUTT against Lpcat3 | 2.08 (active)
GGGACAGUUAGUCAGUAAGTT against Pus7l | 0.196
GCCACAACAACUUGAGCAGTT against Amigo1 | 2.36 (active)
CCGUCCAUUGCACUGGAUATT against Arntl2 | 0.024
GCUCCUACUACUGCUUUGCTT against Crem | 0.979
GGAAGACAUAUUAACUACUTT against Gpr37 | 0.544
GGUCAGCAUUAUCAAGCCUTT against Hsd11b2 | 0.159
GGAAAAACUGAGAAAACUUTT against Lyrm1 | -2.41 (active)
GAGCCAAAUCAGGAACAGCTT against Trim29 | 1.4
GGAGAAGGUGACUUAAUAGTT against 9430077A04Rik | 0.76
GGCAGAGCUCAAAAAGAAATT against Ankrd1 | -1.94
GGCCACAGUAAUGGGAAAUTT against Cga | -0.208
GGACCUUCCUACGAGAAAATT against Tm2d2 | 0.0894
GCCAGUUGUGACAAAACUATT against Abca1 | -1.22
GGGAAUUACAGCACACAAUTT against Treml4 | -0.21
GGUCCAGAUAGACAUCCUGTT against Ralb | 0.169
GGAUGAAAUUGUGUUAUCUTT against Snrk | -0.371
GGACUGUUUUAGAUUACUUTT against Klra4 | 0.968
GCACCUCUUGGACAAAAUUTT against Tsc1 | -1.59
GCAUCAGUAGAAACCCACATT against Tmigd3 | 0.872
GCAUAAUAGCGCAAGCUACTT against Ifi47 | 0.0047

Sequence | z-score
GCUUCUUGAAAGUACAUUGTT against Nae1 | 0.386
GCUCUGUUGUGGAUGCAAUTT against Lonrf2 | 0.859
GCCGUUAAACAGUUCUCCCTT against Cyb561a3 | -0.455
GGUUAAAGUGUAUUUACAGTT against Fkbp14 | 0.124
GGUUGGACUGACUAUCCAUTT against Olfr984 | 1.02
GCCUUCCUCCGUUAAUCCATT against Kank2 | 0.844
GGUGCUCCUAUCCUGUUCATT against Lhfp | -0.331
CCCGGAGCUUGAAUUACUGTT against Usp7 | 2.36 (active)
CCAAGUCUACCUCUAUUUUTT against Pbsn | 1.77
GGCCAUUGAGCUCAACCCUTT against Sgta | -1.88
GGGACAAGAAGAACAAGAGTT against Srp14 | -1.33
GGUUCUGACUUGAGAAAACTT against Clba1 | 1.41
CCGGUUACAAACUCAACUGTT against Syne3 | -0.285
GGCUACCUACAGCACCAACTT against Esyt1 | -1.58
GCGUGAACCUCCUUCUUGATT against Ramp3 | -1.29
GGUGCAAACUAAAAAUCUUTT against Enc1 | 2.73 (active)
GGUCAACUCCUUUAUGAGCTT against Apoa4 | -0.238
GGCCAGCAAAACAAAUGACTT against Slc34a2 | -1.01
GCGUGAACGUAUUUGUUACTT against Pcdhgc3 | 0.203
GGAAUGUACCCAUAAAAGUTT against Nudt19 | 0.988
GCAUCAUUUUAACACUUCUTT against Tubd1 | -0.0435
GCUCUACAUCGAAUUGCUGTT against Lig4 | 4.14 (active)

Sequence | z-score
GGAACUGGCCAAGUUUAAATT against Ing3 | 0.653
GGGAUUUGUAUGAUGAUAATT against Sf3a3 | -1.79
GGAUAUGUGAAAUGCAUUGTT against Asb9 | 0.219
CCUGCUCUUCGUUAUCUUGTT against Olfr552 | 1.59
GGUUUAGGGUCAAGAUAUUTT against Ttf2 | -1.39
GGAAGUGCUUUGAAGAAGATT against Strip2 | 1.21
CCGGCUAAAUCACCGUGCUTT against Clpb | -0.647
GGAGGAGACUAAAGAAAAUTT against Myf6 | -1.53
CCUGAAAGUCGUUUAUCGCTT against Il7r | 2.74 (active)
GCCACACCAAUAGAAGUGUTT against Csnk1g3 | -2.42 (active)
ACAUUUAUCACGACCCUUCTT against Olfr777 | 1.3
GGAUGAAAGUCCUGGACAGTT against Gli3 | 5.97 (active)
GGCAUUCAGAAAUCCAGUATT against Zdhhc2 | -0.942
GCUCGAGGCUUAGAAGACUTT against Hspb3 | 2.23 (active)
GGACAAUCCAUAAGUUAAATT against Scai | 0.22
GGUCUCCUCCAAGAUGAUGTT against Mettl3 | -1.01
GCUCGAACAUAGCAGCAAGTT against BC061195 | -2.11 (active)
GCUGGACAUCGACUUUGGATT against Prnd | -1.54
GGUUCUUAUCUCUAUUCAGTT against Olfr1270 | 0.432
GGAAGUUACUGUGAGAUAATT against Mtbp | 0.265
